# From PubChem
# CYP2C19 act = cytochrome P450 2C19 (human) activation; P33261; recombinant CYP2C19, luciferin-H EGE luminescence; hits give high values; 0 = fully inhibited enzyme, 1 = untreated enzyme; activation factor at 5 µM; 96,000 tested, under 10 active; AID 1025;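 active = activation factor of at least 2 at 5 µM in the primary screen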;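 also: 0 = wells with 2.5 mM tranylcypromine and 1 = vehicle-only wells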
# CYP2C9 act = activators of human CYP2C9; recombinant CYP2C9, luciferin-H conversion, luminescence; hits give high values; factor 1 = untreated enzyme, 0 = blocked; AID 1024; 1.4% of 96,000 active; activation factor at 5 µM; P11712;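 active = activation factor of 2 or more for CYP2C9 at a 5 µM dose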;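 also: 0 = sulfaphenazole-blocked wells and 1 = vehicle-only wells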
# Target sequence (P11712 whole entry, looked up): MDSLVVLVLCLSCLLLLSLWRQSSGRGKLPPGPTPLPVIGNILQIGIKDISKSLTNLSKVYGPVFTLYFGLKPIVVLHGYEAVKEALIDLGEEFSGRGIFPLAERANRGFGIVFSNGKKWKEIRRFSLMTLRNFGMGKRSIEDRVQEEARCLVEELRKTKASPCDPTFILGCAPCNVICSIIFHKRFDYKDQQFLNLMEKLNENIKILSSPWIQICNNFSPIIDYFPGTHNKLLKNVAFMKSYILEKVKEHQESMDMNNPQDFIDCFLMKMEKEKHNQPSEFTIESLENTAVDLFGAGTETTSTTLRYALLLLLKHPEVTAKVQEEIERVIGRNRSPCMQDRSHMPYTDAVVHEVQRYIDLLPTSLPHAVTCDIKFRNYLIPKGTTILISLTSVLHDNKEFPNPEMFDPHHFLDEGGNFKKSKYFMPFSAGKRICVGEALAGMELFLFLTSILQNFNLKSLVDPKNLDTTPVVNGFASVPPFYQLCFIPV
# Pyk2 oligo antag = antagonists of human Pyk2 oligomerization | Q293 cells, Pyk2 FERM NanoBiT luminescence; hits give low values | z-score (the deposit names both 25 µM and 10 µM) | 0.83% of 99,000 active | AID 1347419;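 active = Z-score of -3 or lower, scaled per plate to the spread of control and sample wells; inactive = z-score above -3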;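 also: negative z-score means lost luminescence so less FERM oligomerization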
# CYP2C9 inhib = inhibitors of human CYP2C9. 20% of 96,000 active. CYP2C9 Supersomes, luciferin-H conversion, luminescence. inhibition, % at 5 µM. P11712. AID 777;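 active = blocking of liver enzyme CYP2C9 beyond about 50% at 5 µM, limit read from the data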
# CYP2C19 inh = human CYP2C19 inhibition; P33261; CYP2C19 Supersomes, luciferin-H EGE luminescence, 30 min; inhibition, % at 5 µM; 21% of 96,000 active;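 active = CYP2C19 inhibition above a set limit at 5 µM in the primary screen, cut at about 50% in these data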;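 also: plate controls were negative control wells for no effect and 2.5 mM tranylcypromine positive control for full effect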
# * marks the source's active call; other numbers are inactive results; / = no result given. Rows were chosen to be rich in hits. Some 28% of all compounds tested hit in one or more screens of this group.
SMILES,CYP2C19 act,CYP2C9 act,Pyk2 oligo antag,CYP2C9 inhib,CYP2C19 inh
O=C(CCCN1C(=O)c2ccccc2C1=O)OC1CSCC1NC(=O)c1ccccc1 (stereo not drawn),0.3,1,1.6,3,70*
c1ccn(-c2ncnc3sc4c(c23)CCCC4)c1,0,0.7,-0.9,34,96*
Cc1c(C(=O)NCCSCc2ccccc2Cl)cccc1[N+](=O)[O-],0.9,1,-0.98,-4,15
Cc1ccc(/C(O)=C2\C(=O)C(=O)N(c3cc(C)on3)C2c2cccc(Cl)c2)cc1 (stereo not drawn),0.9,0.6,-2.3,39,8
CCSC1=C(C#N)C(c2cccc(Br)c2)CC(=O)N1 (stereo not drawn),0.6,0.7,-0.77,29,44
O=C(O)Cn1cc2c(n1)CCCC2,1,1,0.29,1,0
CCSC1=C(C#N)C(c2ccc(F)cc2)CC(=O)N1 (stereo not drawn),0.6,0.9,/,10,38
Cc1ccc([N+](=O)[O-])cc1NC(=O)c1ccc(-c2ccccc2)cc1,1,2.2*,0.7,-119,2
Cc1nn(C)c(C)c1CN(C)C(=O)C1c2ccccc2Oc2ccccc21,/,/,0.5,/,/
COc1ccc(C2=Nn3c(nnc3-c3ccccn3)SC2)cc1OC,0.4,0.6,1.1,36,62*
COc1cccc(N2C(=O)C3C(C2=O)C2C=CC3C23CC3)c1 (stereo not drawn),0.7,1,-0.28,0,33
COc1ccc(-n2c(-c3ccc(F)cc3)cnc2SCC(=O)NCc2ccco2)cc1,0.1,0.1,-2.3,94*,92*
Cn1c(SCC(=O)c2ccc(F)cc2)nnc1-c1ccccc1N,0.2,1,-0.04,0,75*
CC(C)C[C@H](NC(=O)Nc1ccccc1F)C(=O)O,1,1,-0.31,4,2
Cc1cccc(Cn2cnc3ccccc32)c1,0.2,0.5,1.1,53*,84*
CCOc1ccc(N(CC(=O)NCc2cccs2)S(=O)(=O)c2c(C)noc2C)cc1,0.1,0.3,/,69*,86*
C=CCNc1nc(N2CCOCC2)c(C#N)c2c1CN(C)CC2,0.9,0.6,0.02,40,14
CC(=O)NC(CC(=O)Nc1ccc(S(=O)(=O)N2CCCCC2)cc1)c1ccccc1 (stereo not drawn),0.3,0.3,0.66,74*,69*
Cc1onc(-c2c(Cl)cccc2Cl)c1C(=O)NCc1ccco1,0.1,0.2,-1.3,81*,89*
[N-]=[N+]=CC(=O)C(Cc1ccccc1)N1C(=O)c2ccccc2C1=O (stereo not drawn),0.6,0.8,0.72,17,38
Cc1ccc(C(=O)O)cc1S(=O)(=O)N1CCC(C(=O)O)CC1,1.2,1.3,1,-25,-18
O=C(Nc1ccc2c(c1)OCCO2)c1cnc2ccccn2c1=O,/,/,0.36,/,/
CCCCC(=O)NC(Nc1cc(C)ccn1)(C(=O)OCC)C(F)(F)F (stereo not drawn),0.3,1.1,-1.1,-11,72*
CC(C)CCSc1nc2c(c(=O)[nH]c(=O)n2C)n1CCc1ccccc1,/,/,-0.22,/,/
O=C(O)c1cccc(COc2ccccc2Cl)c1,0,0,1.4,95*,97*
SMILES,CYP2C19 act,CYP2C9 act,Pyk2 oligo antag,CYP2C9 inhib,CYP2C19 inh
CN(C(=O)CSc1nc(N)nn1-c1ccccc1)c1ccccc1,0.2,0.7,/,33,84*
COc1ccc(CCn2c(SCC(=O)Nc3cc(C)on3)nc3ccsc3c2=O)cc1OC,0.5,0.4,-1.3,60*,54*
O=C(c1cn(CC(=O)N2CCCCC2)c2ccccc12)C1CC1,0.5,1.2,0.16,-16,52*
COc1cc(CC(=O)Oc2ccc3c(c2)OCO3)cc(OC)c1OC,1.2,1.2,-0.66,-18,-17
COc1ccc(OC(=O)c2cnn(-c3ccccc3)c2C)cc1,0.8,0.6,-0.42,39,20
COC(=O)c1nc2cc(C)ccn2c1F,0.9,0.9,/,12,5
Cn1c(/C=N/NC(=O)c2ccccc2Br)nc2ccccc21,0.3,0.4,-1.3,62*,69*
COc1ccc(C/C(N)=N/n2cnnc2)cc1Cl,1.1,1.2,1.8,-16,-10
COc1ccccc1N1CCN(C(=O)C(NS(=O)(=O)c2cccs2)c2ccccc2)CC1 (stereo not drawn),0.4,0.6,0.24,44,62*
Cc1ccc(C)c(-n2ccnc2SCC(=O)O)c1,1,0.4,1.2,59*,4
O=C(CSc1nc2ccccc2c(=O)n1Cc1ccco1)NCc1ccccc1,/,/,-0.8,/,/
COc1cccc(C(=O)N2CCN(Cc3cccc(F)c3)CC2)c1,0,0.6,1.1,44,98*
COc1ccc(C2CC(=O)c3c(C)nc(N4CCN(Cc5ccccc5)CC4)nc3C2)cc1OC (stereo not drawn),0.1,0,-0.27,100*,91*
COc1ccc2nc(SCC(=O)c3ccco3)[nH]c2c1,0.8,0.9,0.62,12,15
Cc1nc2ccc(S(=O)(=O)NC(C(=O)NCc3ccc4c(c3)OCO4)C(C)C)cc2s1 (stereo not drawn),0.5,0.7,/,31,51*
O=C(Cn1cnc2ccccc21)Nc1cc(C(F)(F)F)ccc1N1CCOCC1,0.8,0.7,-0.52,29,22
CCn1c2ccccc2c2cc(/C(C)=N/O)ccc21,0.8,0.5,-0.55,50,22
CS(=O)(=O)N1CCc2cc(S(=O)(=O)Nc3ccc4oc5c(c4c3)CCCC5)ccc21,0,0.1,-0.61,93*,96*
O=P(O)(O)C(O)C(F)(F)C(F)(F)C(F)(F)C(F)F (stereo not drawn),1.2,0.9,-0.29,8,-16
CCOc1ccccc1NC(=O)CSc1nnc(-c2ccccc2Cl)n1Cc1ccco1,0.3,0.5,-0.83,49,70*
CCc1nnc(NC(=O)CSc2nc3c(c(=O)n2C)SC(C)C3)s1 (stereo not drawn),0.8,0.7,/,26,15
O=C(c1ccccc1)N1CCN(c2ncnc3sc4c(c23)CCC4)CC1,0.1,0.2,-0.88,83*,92*
FC(F)(F)c1ccc(Sc2nnc(-c3cccs3)n2CC2CCCO2)nc1 (stereo not drawn),0.1,0.5,0.43,52*,91*
Cc1cc(-c2ccccc2)nc2[nH]n(-c3ccccc3)c(=O)c12,0.9,0.4,-0.38,59*,10
Cc1ccc(C(=O)CC2(O)C(=O)N(Cc3ccccc3Cl)c3ccccc32)o1 (stereo not drawn),0.4,1.4,-0.49,-44,55*
CC(O)C1CCC2C3CC[C@H]4CC(O)CCC4(C)C3CC3(OCCO3)C12C (stereo partly drawn),0.9,1,0.01,3,12
Fc1ccc(-c2nnc(SCc3ncc(-c4ccccc4)o3)n2CC2CCCO2)cc1 (stereo not drawn),0.9,1.1,-0.77,-11,11
O=C(Nc1ccccc1OC(F)F)c1ccc(Br)o1,0.5,0.8,2.1,20,49
Cn1c(SCc2ccccc2F)nc2cccnc21,0.4,0.8,0.46,25,63*
Cc1ccc(NC(=O)C(C)c2ccc(-c3ccccc3)c(F)c2)cc1 (stereo not drawn),0.5,0,-1.8,96*,48
